Our source for the outcome and AC50 values is PubChem BioAssay (EPA / NIEHS).

Records with an inconclusive call do not appear. The source made the active and inactive calls. The calls were made as follows: active = hit-call score of the fitted dose curve at least 0.9, where 1 is the maximum; inconclusive = response in the unintended direction; inactive = score below 0.9.

This assay in a line: STM_H9_NormalizedViability: Cytotoxicity Assessment at 120 hours in the Stemina devTOX quickPredict H9 human embryonic stem cell (hESC)-based Assay (AID 2283784). Summed up:
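Undifferentiated H9 hESCs kept pluripotent were exposed to compound, with media and chemical replaced every 24h. CellTiter-Fluor protease-substrate fluorescence was background-corrected and normalized per plate to the 0.1% DMSO vehicle; signal loss indicates reduced viability.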
`O=C1CCCO1`: the result was inactive. Take `C[N+](C)(C)CC1CO1` (configuration not stated): the AC50 is 24 µM (active). Same read-out and setting: the value for `O=[N+]([O-])c1ccc(Oc2ccc(Cl)cc2Cl)cc1` was 77 µM (active); that for `CCCCCCCCn1sccc1=O` was 47.7 µM (active); that for `Nc1ccc(Oc2ccc(N)cc2)cc1` was 75.5 µM (active). `CC(C)COC(=O)c1ccccc1C(=O)OCC(C)C`: the outcome was inactive. For the compound `CNC(=O)Oc1cccc2c1OC(C)(C)C2`, the AC50 was 21.4 µM (active). Regarding `Brc1ccc(Oc2ccccc2)cc1`, the result was inactive. For the compound `CCN(CC)N=O`, the result was inactive. On to `OCCCBr`, for which the outcome was inactive. Turning to `CC(C)(C)C(O)(CCc1ccc(Cl)cc1)Cn1cncn1` (configuration not stated), the AC50 was 78.7 µM (active). Same read-out and setting: next, `COc1cc(C=O)cc2c1[C@H](COC(N)=O)[C@]1(OC(C)=O)ON2C[C@H]2[C@@H]1N2C(C)=O`: 0.00149 µM (active).
